# Several values for one entry are separate records, joined by “and”; a condition that tells them apart may be missing. Equal entries are not always repeated. Where two headings read alike, the source gives them in different places.
# Legend:
# RIPK5 = details: concentration: 1 μM, replicates: in singlicate, n = 1
# ROCK1 = details: concentration: 1 μM, replicates: in singlicate; n = 1
# ROCK2 = details: concentration: 1 μM, replicates: in singlicate; n = 1
# ROS1 = details: concentration: 1 μM, replicates: in singlicate, n = 1
# [1] = system: RPS6KA4(Kin.Dom.1-N-terminal); details: concentration: 1 μM, replicates: in singlicate, n = 1
# [2] = system: RPS6KA4(Kin.Dom.2-C-terminal); details: concentration: 1 μM, replicates: in singlicate, n = 1
# [3] = system: RPS6KA5(Kin.Dom.1-N-terminal); details: concentration: 1 μM, replicates: in singlicate, n = 1
# [4] = system: RPS6KA5(Kin.Dom.2-C-terminal); details: concentration: 1 μM, replicates: in singlicate, n = 1
# [5] = system: T1, RSK1(Kin.Dom.1-N-terminal); details: concentration: 1 μM, replicates: in singlicate, n = 1
# T1 construct: gene RPS6KA1
# [6] = system: T2, RSK1(Kin.Dom.2-C-terminal); details: concentration: 1 μM, replicates: in singlicate, n = 1
# T2 construct: gene RPS6KA1
# [7] = system: T3, RSK2(Kin.Dom.1-N-terminal); details: concentration: 1 μM, replicates: in singlicate, n = 1
# T3 construct: gene RPS6KA3
# [8] = system: T4, RSK2(Kin.Dom.2-C-terminal); details: concentration: 1 μM, replicates: in singlicate; n = 1
# T4 construct: gene RPS6KA3
# [9] = system: T5, RSK3(Kin.Dom.1-N-terminal); details: concentration: 1 μM, replicates: in singlicate, n = 1
# T5 construct: gene RPS6KA2
# [10] = system: T6, RSK3(Kin.Dom.2-C-terminal); details: concentration: 1 μM, replicates: in singlicate, n = 1
# T6 construct: gene RPS6KA2
# [11] = system: T7, RSK4(Kin.Dom.1-N-terminal); details: concentration: 1 μM, replicates: in singlicate, n = 1
# T7 construct: gene RPS6KA6
# [12] = system: T8, RSK4(Kin.Dom.2-C-terminal); details: concentration: 1 μM, replicates: in singlicate, n = 1
# T8 construct: gene RPS6KA6
# S6K1 = details: concentration: 1 μM, replicates: in singlicate, n = 1
# SBK1 = details: concentration: 1 μM, replicates: in singlicate, n = 1
# SGK2 = details: concentration: 1 μM, replicates: in singlicate, n = 1
# SGK3 = details: concentration: 1 μM, replicates: in singlicate, n = 1
# 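Note: KINOMEscan kinase panel screen.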
compound,measurement,setting,value
CNc1ncnc2[nH]ncc12 [SKF-18355],%Inh,RIPK5,8%
same,%Inh,ROCK1,91.5%
same,%Inh,ROCK2,84%
same,%Inh,ROS1,0%
same,%Inh,[1],23%
same,%Inh,[2],0%
same,%Inh,[3],0%
same,%Inh,[4],17%
same,%Inh,[5],0%
same,%Inh,[6],15%
same,%Inh,[7],46%
same,%Inh,[8],0%
same,%Inh,[9],5%
same,%Inh,[10],22%
same,%Inh,[11],16%
same,%Inh,[12],0%
same,%Inh,S6K1,24%
same,%Inh,SBK1,0%
same,%Inh,SGK2,0%
same,%Inh,SGK3,0%
CN(C(=O)c1ccc(-c2cc(-c3c[nH]nc3-c3ccccn3)ccn2)cc1)C1CCOCC1 [GW810083],%Inh,RIPK5,0%
same,%Inh,ROCK1,31%
same,%Inh,ROCK2,20%
same,%Inh,ROS1,0%
same,%Inh,[1],0%
same,%Inh,[2],0%
same,%Inh,[3],0%
same,%Inh,[4],0%
same,%Inh,[5],0%
same,%Inh,[6],0%
same,%Inh,[7],6%
same,%Inh,[8],20%
same,%Inh,[9],0%
same,%Inh,[10],16%
same,%Inh,[11],0%
same,%Inh,[12],53%
same,%Inh,S6K1,0%
same,%Inh,SBK1,0%
same,%Inh,SGK2,8%
same,%Inh,SGK3,0%
NS(=O)(=O)CCc1cccc(Nc2nccc(-c3c(-c4cccc(NC(=O)c5c(F)cccc5F)c4)nn4ccccc34)n2)c1 [GSK336735],%Inh,RIPK5,10%
same,%Inh,ROCK1,24%
same,%Inh,ROCK2,0%
same,%Inh,ROS1,79%
same,%Inh,[1],53%
same,%Inh,[2],0%
same,%Inh,[3],63%
same,%Inh,[4],6%
same,%Inh,[5],100%
same,%Inh,[6],0%
same,%Inh,[7],15%
same,%Inh,[8],0%
same,%Inh,[9],45%
same,%Inh,[10],0%
same,%Inh,[11],0%
same,%Inh,[12],2%
same,%Inh,S6K1,20%
same,%Inh,SBK1,27%
same,%Inh,SGK2,0%
same,%Inh,SGK3,3%
CCc1nc(-c2cccc(C)c2)c(-c2ccnc(NCc3ccccc3)c2)s1,%Inh,RIPK5,14%
same,%Inh,ROCK1,0%
same,%Inh,ROCK2,0%
same,%Inh,ROS1,0%
same,%Inh,[1],0%
same,%Inh,[2],1%
same,%Inh,[3],1%
same,%Inh,[4],4%
same,%Inh,[5],0%
same,%Inh,[6],57%
same,%Inh,[7],0%
same,%Inh,[8],0%
same,%Inh,[9],0%
same,%Inh,[10],2%
same,%Inh,[11],0%
same,%Inh,[12],53%
same,%Inh,S6K1,4%
same,%Inh,SBK1,0%
same,%Inh,SGK2,4%
same,%Inh,SGK3,0%
COc1ccc(Nc2nccc(N3CCC(NC(=O)Nc4cc(C)ccc4C)C3)n2)cc1 (centres unmarked) [GSK1379741],%Inh,RIPK5,0%
same,%Inh,ROCK1,14%
same,%Inh,ROCK2,0%
same,%Inh,ROS1,0%
same,%Inh,[1],0%
same,%Inh,[2],0%
same,%Inh,[3],8%
same,%Inh,[4],19%
same,%Inh,[5],6%
same,%Inh,[6],0%
same,%Inh,[7],0%
same,%Inh,[8],0%
same,%Inh,[9],18%
same,%Inh,[10],0%
same,%Inh,[11],0%
same,%Inh,[12],0%
same,%Inh,S6K1,11%
same,%Inh,SBK1,0%
same,%Inh,SGK2,0%
same,%Inh,SGK3,0%
O=c1cc(N2CCOCC2)nc2n(Cc3cccc(F)c3)ccn12 [GSK2297430],%Inh,RIPK5,0%
same,%Inh,ROCK1,0%
same,%Inh,ROCK2,27%
same,%Inh,ROS1,24%
same,%Inh,[1],19%
same,%Inh,[2],0%
same,%Inh,[3],26%
same,%Inh,[4],0%
same,%Inh,[5],0%
same,%Inh,[6],0%
same,%Inh,[7],0%
same,%Inh,[8],0%
same,%Inh,[9],14%
same,%Inh,[10],0%
same,%Inh,[11],0%
same,%Inh,[12],6%
same,%Inh,S6K1,0%
same,%Inh,SBK1,6%
same,%Inh,SGK2,0%
same,%Inh,SGK3,0%
CN(C1=C(c2ccccc2)C(=O)NC1=O)c1ccccc1 [SB-334860],%Inh,RIPK5,15%
same,%Inh,ROCK1,0%
same,%Inh,ROCK2,0%
same,%Inh,ROS1,4%
same,%Inh,[1],10%
same,%Inh,[2],0%
same,%Inh,[3],7%
same,%Inh,[4],12%
same,%Inh,[5],4%
same,%Inh,[6],13%
same,%Inh,[7],4%
same,%Inh,[8],23%
same,%Inh,[9],14%
same,%Inh,[10],0%
same,%Inh,[11],0%
same,%Inh,[12],8%
same,%Inh,S6K1,2%
same,%Inh,SBK1,2%
same,%Inh,SGK2,0%
same,%Inh,SGK3,16%
Cc1cccc(-c2nc(-c3ccc(S(C)(=O)=O)cc3)sc2-c2ccncc2)c1,%Inh,RIPK5,18%
same,%Inh,ROCK1,16%
same,%Inh,ROCK2,0%
same,%Inh,ROS1,23%
same,%Inh,[1],0%
same,%Inh,[2],3%
same,%Inh,[3],11%
same,%Inh,[4],9%
same,%Inh,[5],0%
same,%Inh,[6],34%
same,%Inh,[7],0%
same,%Inh,[8],25%
same,%Inh,[9],0%
same,%Inh,[10],4%
same,%Inh,[11],30%
same,%Inh,[12],15%
same,%Inh,S6K1,12%
same,%Inh,SBK1,1%
same,%Inh,SGK2,0%
same,%Inh,SGK3,12%
Cc1ccc(NC(=O)c2ccnc(N3CCN(C)CC3)c2)cc1-c1ccc(C(=O)NCC2CC2)cc1 [GW775604],%Inh,RIPK5,0%
same,%Inh,ROCK1,41%
same,%Inh,ROCK2,0%
same,%Inh,ROS1,0%
same,%Inh,[1],10%
same,%Inh,[2],0%
same,%Inh,[3],0%
same,%Inh,[4],0%
same,%Inh,[5],0%
same,%Inh,[6],0%
same,%Inh,[7],0%
same,%Inh,[8],0%
same,%Inh,[9],0%
same,%Inh,[10],15%
same,%Inh,[11],0%
same,%Inh,[12],7%
same,%Inh,S6K1,9%
same,%Inh,SBK1,0%
same,%Inh,SGK2,0%
same,%Inh,SGK3,0%
NCCNS(=O)(=O)c1ccc(-c2ccnc3[nH]ccc23)cc1 [GSK977617],%Inh,RIPK5; 1 µM,3% and 0%
same,%Inh,ROCK2,99.8%
same,%Inh,ROS1; 1 µM,65% and 43%
same,%Inh,[1]; 1 µM,48% and 33%
same,%Inh,[2]; 1 µM,99.2% and 98.5%
same,%Inh,[3]; 1 µM,47% and 33%
same,%Inh,[4]; 1 µM,97.6% and 94.8%
same,%Inh,[5]; 1 µM,62% and 27%
same,%Inh,[6]; 1 µM,63% and 41%
same,%Inh,[7]; 1 µM,79% and 60%
same,%Inh,[8],0%
same,%Inh,[9]; 1 µM,40% and 14%
same,%Inh,[10]; 1 µM,29% and 22%
same,%Inh,[11]; 1 µM,54% and 23%
same,%Inh,[12]; 1 µM,48% and 37%
same,%Inh,S6K1; 1 µM,71% and 73%
same,%Inh,SBK1; 1 µM,79% and 57%
same,%Inh,SGK2; 1 µM,24% and 4%
same,%Inh,SGK3; 1 µM,57% and 44%
Cc1cccc(-c2nc(Nc3ccc4ncsc4c3)c3ccccc3n2)n1 [GW867588],%Inh,RIPK5,24%
same,%Inh,ROCK1,45%
same,%Inh,ROCK2,13%
same,%Inh,ROS1,17%
same,%Inh,[1],30%
same,%Inh,[2],0%
same,%Inh,[3],0%
same,%Inh,[4],8%
same,%Inh,[5],0%
same,%Inh,[6],16%
same,%Inh,[7],8%
same,%Inh,[8],0%
same,%Inh,[9],0%
same,%Inh,[10],9%
same,%Inh,[11],6%
same,%Inh,[12],8%
same,%Inh,S6K1,0%
same,%Inh,SBK1,19%
same,%Inh,SGK2,0%
same,%Inh,SGK3,0%
O=C(Nc1cccc(-c2nn3ncccc3c2-c2ccnc(Nc3cccc(C(F)(F)F)c3)n2)c1)c1c(F)cccc1F [GSK299495],%Inh,RIPK5,0%
same,%Inh,ROCK1,12%
same,%Inh,ROCK2,16%
same,%Inh,ROS1,0%
same,%Inh,[1],2%
same,%Inh,[2],0%
same,%Inh,[3],23%
same,%Inh,[4],5%
same,%Inh,[5],97.4%
same,%Inh,[6],0%
same,%Inh,[7],22%
same,%Inh,[8],0%
same,%Inh,[9],31%
same,%Inh,[10],5%
same,%Inh,[11],0%
same,%Inh,[12],0%
same,%Inh,S6K1,0%
same,%Inh,SBK1,11%
same,%Inh,SGK2,2%
same,%Inh,SGK3,0%
CC(=O)Nc1ccc(COc2ccc(Nc3ccnc4cc(-c5ccccn5)ccc34)cc2)cc1.Cl [GW440148],%Inh,RIPK5,0%
same,%Inh,ROCK1,14%
same,%Inh,ROCK2,7%
same,%Inh,ROS1,0%
same,%Inh,[1],0%
same,%Inh,[2],0%
same,%Inh,[3],1%
same,%Inh,[4],20%
same,%Inh,[5],7%
same,%Inh,[6],33%
same,%Inh,[7],0%
same,%Inh,[8],6%
same,%Inh,[9],3%
same,%Inh,[10],11%
same,%Inh,[11],0%
same,%Inh,[12],26%
same,%Inh,S6K1,0%
same,%Inh,SBK1,0%
same,%Inh,SGK2,0%
same,%Inh,SGK3,8%
CSc1ccc(-c2cc3ncnc(SCC(=O)O)c3s2)cc1,%Inh,RIPK5,0%
same,%Inh,ROCK1,0%
same,%Inh,ROCK2,0%
same,%Inh,ROS1,3%
same,%Inh,[1],0%
same,%Inh,[2],0%
same,%Inh,[3],0%
same,%Inh,[4],0%
same,%Inh,[5],9%
same,%Inh,[6],12%
same,%Inh,[7],0%
same,%Inh,[8],0%
same,%Inh,[9],0%
same,%Inh,[10],20%
same,%Inh,[11],0%
same,%Inh,[12],19%
same,%Inh,S6K1,0%
same,%Inh,SBK1,0%
same,%Inh,SGK2,0%
same,%Inh,SGK3,6%
O=C1Cc2cc(Nc3nc(NCc4cccc(S(=O)(=O)C(F)(F)F)c4)ncc3C(F)(F)F)ccc2N1,%Inh,RIPK5,4%
same,%Inh,ROCK1,6%
same,%Inh,ROCK2,13%
same,%Inh,ROS1,3%
same,%Inh,[1],11%
same,%Inh,[2],24%
same,%Inh,[3],0%
same,%Inh,[4],0%
same,%Inh,[5],41%
same,%Inh,[6],0%
same,%Inh,[7],37%
same,%Inh,[8],15%
same,%Inh,[9],8%
same,%Inh,[10],0%
same,%Inh,[11],35%
same,%Inh,[12],0%
same,%Inh,S6K1,0%
same,%Inh,SBK1,0%
same,%Inh,SGK2,2%
same,%Inh,SGK3,33%

# — article PMC5540273 (PLoS ONE, 2017)
